# Data as given in PubChem BioAssay AID1822 (The Scripps Research Institute Molecular Screening Center, 2009).
# The campaign covered roughly 290,000 compounds. About 3,500 (1.2%) were called active. For the sample, actives were picked, then their nearest neighbours and some compounds at random. A number with no mark means an inactive call.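 The calls were made as follows: active = inhibition above the campaign mean inhibition over all tested compounds plus 3 SD (cut at about 28% in these data); inactive = the rest.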
# System: M18 aspartyl aminopeptidase (Plasmodium falciparum 3D7)
# Assay: inhibition of P. falciparum M18 aminopeptidase – biochemical, QFRET, recombinant enzyme, primary screen (AID 1822);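 also: 0% = plate median of test compound wells and 100% = 2 mM ZnCl2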
# Conditions: recombinant PfM18AAP, H-Glu-NHMec fluorogenic cleavage; at 7.35 µM; stronger effect = higher value
row,SMILES,inhibition
1,CC(C)CNC(=O)C(=O)Nc1ccc(N(C)C)cc1,5.25%
2,Cc1ccc(CN(Cc2cccnc2)C(=S)Nc2cccc(Cl)c2C)cc1,-8.48%
3,CSc1ccc(CNC(=O)c2ccc(NC(=O)C3=CSCCO3)cc2)cc1,6.37%
4,COc1ccc(-c2cn(-c3ccc(OC)cc3)c(=S)[nH]2)cc1,24.3%
5,COc1cc(SC)ccc1C(=O)N(Cc1ccccc1)c1ccccc1,0.45%
6,C=CCc1c(C)nc2cc(-c3ccccc3)[nH]n2c1=O,-0.1%
7,Cc1cc(NC(=O)CSc2nnc(Nc3ccccc3F)s2)no1,-12.2%
8,COc1ccc(N2CCN(C(=O)Cn3cnc4sc(C)c(S(=O)(=O)N5CCOCC5)c4c3=O)CC2)cc1,2.52%
9,COc1cccc(N(C(=O)CNC(=O)c2ccco2)C(C(=O)NC2CCCCC2)c2cccnc2)c1 (stereo unspecified),9.7%
10,COc1ccc(C(=O)NNC(=S)NC(=O)c2ccccc2)cc1,8.59%
11,CCn1c(SCC(=O)N/N=C/c2ccncc2)nc2ccccc21,-5.49%
12,CC(C)Cn1c(=O)c2ccccc2n2c(CCC(=O)NCc3ccccn3)nnc12,-6.62%
13,Cc1cccc(NC(=O)N2CCCCCC2)c1C,-13.5%
14,CC(=O)C(C)n1cnc2scc(-c3ccc(C)cc3)c2c1=O (stereo unspecified),0.85%
15,COc1ccc(OCc2n[nH]c(=S)n2N)cc1,32.5% (active)
16,Cc1c(CN2CC[C@@H](N3CCN(c4ccccn4)CC3)[C@H](O)C2)[nH]c2ccc(F)cc12,9.87%
17,COC(=O)/C=C\C(=O)Nc1cccc([N+](=O)[O-])c1,-7.77%
18,O=C(O)c1cccc2c1C(=O)N(C1CCCC1)C2,-3.09%
19,O=C(N/N=C/c1ccc(OC(=O)c2ccccc2Cl)cc1)c1ccc(O)cc1,8.47%
20,CC(=O)Nc1ccc(S(=O)(=O)Oc2ccc(Br)cc2C(=S)N2CCOCC2)cc1,20.7%
21,COC(=O)c1ccccc1Sc1c(/C=N/OCc2ccc(Cl)cc2)c(C(F)(F)F)nn1C,2.22%
22,O=c1c2cc(-c3ccccc3)sc2nc2n1N=C(c1cccs1)CS2,6.06%
23,OCCn1c(-c2ccccc2)csc1=Nc1ccccc1,44.3% (active)
24,COc1ccccc1OCC(=O)Nc1c2c(nn1-c1ccc(F)cc1)CS(=O)(=O)C2,-3.07%

row,SMILES,inhibition
1,Cc1cc(=O)n2nc(N3CCCC(C(=O)NCc4cccc(Cl)c4)C3)sc2n1 (stereo unspecified),0.59%
2,Cn1c2ccc(F)cc2c2nnc(NN)nc21,30.3% (active)
3,O=C(CN1C(=O)NC2(CCCCC2)C1=O)NCCc1c[nH]c2ccccc12,0.15%
4,O=C(COc1ccccc1Cl)Nn1cnnc1,31% (active)
5,COc1ccc(/C=N/N=C2/C(=O)Nc3ccccc32)cc1O,30.7% (active)
6,COc1ccc2nc(Nc3nc(-c4ccncc4)cs3)sc2c1,-1.76%
7,CC(C)C1N=C2c3ccccc3N=C(SCC(=O)c3ccc(O)c(O)c3)N2C1=O (stereo unspecified),55.1% (active)
8,CC1CCN(C(=O)/C(=C\c2ccccc2)NC(=O)c2ccccc2)CC1,-0.48%
9,CC(C)C1Cc2c(sc3c2c(=O)n(-c2ccccc2)c2nncn32)CO1 (stereo unspecified),9.11%
10,O=C(CSc1n[nH]c(-c2cccnc2)n1)Nc1ccnc2ccccc12,-2.9%
11,COc1ccc(C(CNC(=O)COc2ccc([N+](=O)[O-])cc2)N2CCCCC2)cc1 (stereo unspecified),-7.22%
12,COc1ccc(-c2onc3ccc(C(C)=O)cc23)cc1,13.4%
13,CCOc1cc(/C=C2\SC(N3CCCC(C)C3)=NC2=O)ccc1O (stereo unspecified),9.44%
14,Cc1cc(C)nc(NS(=O)(=O)c2ccc(N3C(=O)C4CCCCC4C3=O)cc2)n1 (stereo unspecified),-7.47%
15,Cc1cc(=O)[nH]c(S)c1C#N,31.9% (active)
16,O=C(Nn1cnnc1)c1cc(Cl)ccc1Cl,54.6% (active)
17,CC(=O)c1ccc(NC(=O)CCc2nnc3ccc(NCc4ccco4)nn23)cc1,46.3% (active)
18,Cc1ccc(-c2noc(CC(c3ccccc3)c3ccccc3)n2)cc1,34.4% (active)
19,CCOc1ccccc1N1C(=O)CC(Sc2nccc(C)n2)C1=O (stereo unspecified),-4.13%
20,Cc1ccccc1Nc1nnc(SCC(=O)c2cc3ccccc3o2)s1,28.2% (active)
21,COc1ccc(OC)c(Nc2nc(-c3ccc(O)c(O)c3)cs2)c1,56.5% (active)
22,CC1CCC(NS(=O)(=O)c2ccc3c(c2)n(C)c(=O)c(=O)n3C)CC1 (stereo unspecified),-14%
23,COc1ccc(OC)c(C(O)c2nc3ccccc3n2C)c1 (stereo unspecified),2.35%
24,Cc1[nH]c(C)c(S(=O)(=O)N2CCN(c3cccc(C(F)(F)F)c3)CC2)c1C(=O)N1CCCCC1,3.83%

row,SMILES,inhibition
1,COc1ccccc1CCNC(=O)C1CCN(C(=O)/C=C/c2ccccc2)CC1,-9.1%
2,COc1ccccc1CNC(=O)c1ccc(CS(=O)(=O)c2ccccc2)o1,-0.58%
3,CN(C)S(=O)(=O)c1cccc(NC(=S)N/N=C/C(=O)c2ccccc2)c1,29.6% (active)
4,Cc1ccc2nc(-c3ccncc3)cc(C(=O)Nc3ccncc3)c2c1,1.48%
5,O=C(CN1CCN(c2cccc(Cl)c2)CC1)Nc1ccc(S(=O)(=O)N2CCOCC2)cc1,-3.74%
6,CN1CCN(CCCCOc2ccccc2-c2ccccc2)CC1,2.29%
7,CC1C/C(=N/NC(=O)c2cccs2)CC(C)(C)C1 (stereo unspecified),-19.4%
8,Cc1ccc(NC2CCCN(C(=O)CCC3(C)CC3)C2)cc1C (stereo unspecified),12.1%
9,Clc1cc(-c2ccc(/C=N/n3cnnc3)o2)ccc1Br,-0.09%
10,COc1cccc2cc(C(=O)N(C)C)c(=O)oc12,-12.7%
11,Cc1ccc(NC(=O)c2c(NC(=O)CCC(=O)O)sc3c2CCCCC3)cc1,36.1% (active)
12,CC1CCN(C(=O)CCc2nnc3ccc(NCc4ccco4)nn23)CC1,23.2%
13,CCOC(=O)N1CCN(Cc2nc3cc(NC(=O)CC)ccc3n2CC)CC1,-7.14%
14,COc1ccc(Cl)cc1S(=O)(=O)N1CCN(CC(=O)C(C)(C)C)CC1,-1.35%
15,Cn1c(=O)[nH]c(=O)c2c1[nH]c(=S)n2Cc1ccccc1,51.6% (active)
16,CC(=O)c1c(-c2ccccc2)c2ccccc2[nH]c1=O,-2.54%
17,NS(=O)(=O)c1ccc(Nc2nc(-c3ccccc3)cs2)cc1,2.74%
18,C/C(=N\NC(=O)c1ccc(C)cc1)C1C(=O)c2ccccc2C1=O,9.83%
19,Cc1ccc(CCC(=O)Nc2ncc(Cc3cc(Cl)ccc3Cl)s2)o1,-7.4%
20,Cc1csc(NC(=O)NC2(C(F)(F)F)Oc3ccccc3O2)n1,70.8% (active)
21,O=C(CC(n1cncn1)C(Cl)(Cl)Cl)c1ccc([N+](=O)[O-])cc1 (stereo unspecified),55.3% (active)
22,COc1ccc(C(=O)CSc2nnc(COc3ccccc3)n2Cc2ccco2)cc1,-6.68%
23,Cc1cccc(N2CCN(C(=O)CCS(=O)(=O)c3ccc4c(c3)NC(=O)C(C)S4)CC2)c1C (stereo unspecified),-6.34%
24,CCN1CCN(c2cc3nc(C)n(Cc4ccccc4)c(=O)c3cc2NC(=O)c2ccccc2F)CC1,-2.2%

row,SMILES,inhibition
1,CC1CCN(S(=O)(=O)c2ccc3[nH]c(=O)ccc3c2)CC1,-0.17%
2,Cc1ccc(NC(=O)CSc2sc3c(O)cc(=O)[nH]c3c2C#N)cc1C,9.88%
3,Cc1ccc(-c2ccc(/C=C(\C#N)C(N)=S)o2)c([N+](=O)[O-])c1,34% (active)
4,COc1ccc(CN2CCCC(N3CCc4ccccc4C3)C2)c(O)c1 (stereo unspecified),1.47%
5,CCCC(C(=O)NC1CCCC1)N(C(=O)Cn1nnc(-c2ccc(C)o2)n1)c1cccc(O)c1 (stereo unspecified),-0.55%
6,O=C(Nc1ccncc1)c1ccc([N+](=O)[O-])cc1Cl,8.21%
7,Cc1ccc(N(C(=O)c2snc(C(N)=O)c2N)C(C(=O)NCC2CCCO2)c2c[nH]c3ccccc23)cc1 (stereo unspecified),2.71%
8,Cc1ccc(S(=O)(=O)N/N=C\c2cc3c(cc2[N+](=O)[O-])OCO3)cc1,51.5% (active)
9,CN1/C(=C\C=C2\N=C(c3ccc(F)cc3)OC2=O)C(C)(C)c2ccccc21,-0.7%
10,O=C(CNC(=O)C1COc2ccccc2O1)N/N=C/c1cc(Br)c(O)c(Br)c1 (stereo unspecified),10.4%
11,CCOc1ccc(S(=O)(=O)N2CCN=C2Cc2ccccc2)cc1C,-0.06%
12,CCN(C(=O)CSc1ncn[nH]1)c1cccc2ccccc12,19%
13,CCOc1ccc(-n2c(O)c(/C=N/c3ccnn3Cc3ccncc3)c3ccccc3c2=O)cc1,5.65%
14,O=C(N/N=C/c1ccc(O)c(O)c1)C1c2ccccc2Oc2ccccc21,66.5% (active)
15,CC(=O)NC(=S)NNC(=O)c1ccc(Br)cc1,10.7%
16,Cc1c(NC(=O)Nc2ccccc2Cl)sc(=S)n1C,4.48%
17,COc1cc(C)c(C)cc1S(=O)(=O)N1CCCc2ccccc21,-5.85%
18,Cc1ccccc1Nc1nc(-c2cccnc2)cs1,1.18%
19,CCOc1ccccc1/C=N/Nc1nc2ccccc2o1,2.76%
20,COc1ccccc1-c1nnc(SCC(=O)Nc2ccccc2)o1,17.1%
21,COc1ccc(NC(=O)ON=C2c3ccccc3-c3ccccc32)cc1,-2.03%
22,COc1ccc(CNc2nc3c(c(=O)[nH]c(=O)n3C)n2Cc2ccccc2)cc1,7.49%
23,CCOc1ccc(CCNC(=O)CCc2nnc3ccc(N4CCCC4)nn23)cc1OCC,-5.76%
24,O=C(CCN1CCN(C/C=C/c2ccccc2)CC1)Nc1ccccc1Cl,-14.5%
